Test [1] in a line: antimalarial activity against Dd2 strain (AID 2302;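 active = growth inhibition above 50% at the single 2 µM test dose, taken to imply half-maximal potency below 2 µM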;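 also: 0% = DMSO untreated growth and 100% = chloroquine plus artemisinin killed control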). Conditions: P. falciparum Dd2 in RBCs, LDH growth readout, 72 h; at 2 µM; hits give high values.
The nature of test [2]: human hepatoma cell viability loss – ATP luminescence, cytotoxicity control for P. falciparum antimalarial project, primary screen (AID 2303;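 active = inhibition above 50%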;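 also: 0% = DMSO wells and 100% = digitonin-killed cells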). To be noted: HepG2 viability, 24-48 h, at 10 µM, hits give high values.
For test [3], the target named is L-lactate dehydrogenase (Plasmodium falciparum (isolate CDC / Honduras)) (UniProt Q27743). Kind of test: PfLDH activity inhibition – cell lysate, 3D7 strain, counter-screen for P. falciparum growth inhibition project (AID 2304).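 Also: 0% = vehicle and 100% = reference inhibitor.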 Conditions: P. falciparum 3D7 crude extract, LDH APAD/NBT absorbance; at 2 µM; hits give high values. On the technique in general: The purpose of a counterscreen is to sort out artefacts and off-target activity.
Sequence of L-lactate dehydrogenase (Plasmodium falciparum (isolate CDC / Honduras)) (Q27743 whole entry, looked up): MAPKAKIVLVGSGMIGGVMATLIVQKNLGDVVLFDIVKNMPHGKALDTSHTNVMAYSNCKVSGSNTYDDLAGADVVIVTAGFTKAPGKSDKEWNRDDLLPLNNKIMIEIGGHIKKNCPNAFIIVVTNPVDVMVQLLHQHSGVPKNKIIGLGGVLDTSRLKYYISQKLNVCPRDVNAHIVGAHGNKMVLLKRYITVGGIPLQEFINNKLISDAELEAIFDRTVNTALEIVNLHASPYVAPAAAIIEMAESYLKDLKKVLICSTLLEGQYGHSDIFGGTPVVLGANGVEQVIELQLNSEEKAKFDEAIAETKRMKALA

A short description of test [4]: inhibition of 3D7 malaria parasite growth – strain 3D7 (AID 2306).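 Also: 0% = DMSO wells and 100% = chloroquine plus artemisinin control wells.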 Conditions: P. falciparum 3D7 erythrocytic growth, LDH absorbance, 72 h; at 2 µM; hits give high values.
The target of test [5] is Calcium-dependent protein kinase 1 (Plasmodium falciparum (isolate 3D7)) (UniProt P62344). As to the kind of experiment: PfCDPK1 kinase inhibitors, biochemical, TCAMS library (AID 1159585; cut-off not given, nearly all actives have IC50 up to about 0.98 µM;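 also: inhibitors leave more ATP so luminescence rises with inhibition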). Conditions: recombinant PfCDPK1, Kinase-Glo ATP depletion luminescence.
Sequence of Calcium-dependent protein kinase 1 (Plasmodium falciparum (isolate 3D7)) (P62344 whole entry, looked up): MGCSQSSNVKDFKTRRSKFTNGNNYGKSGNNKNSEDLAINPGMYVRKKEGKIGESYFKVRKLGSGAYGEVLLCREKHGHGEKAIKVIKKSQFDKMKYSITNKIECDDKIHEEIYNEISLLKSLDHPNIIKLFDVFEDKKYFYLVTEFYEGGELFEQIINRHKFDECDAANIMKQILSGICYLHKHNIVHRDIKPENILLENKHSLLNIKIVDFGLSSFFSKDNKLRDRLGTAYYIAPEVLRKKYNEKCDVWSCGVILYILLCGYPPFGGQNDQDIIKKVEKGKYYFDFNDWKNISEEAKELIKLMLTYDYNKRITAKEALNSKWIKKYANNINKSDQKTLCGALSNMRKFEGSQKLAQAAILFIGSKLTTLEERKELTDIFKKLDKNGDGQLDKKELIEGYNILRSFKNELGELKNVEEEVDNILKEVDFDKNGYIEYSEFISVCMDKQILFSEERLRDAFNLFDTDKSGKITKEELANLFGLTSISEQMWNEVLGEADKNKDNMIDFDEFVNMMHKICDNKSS
Test [6] has as its target Plasmodium falciparum protein kinase 6 (PK6, PF3D7_1337100) (UniProt Q8IDW1). Kind of test: PfPK6 kinase inhibitors, biochemical, TCAMS library (AID 1159586). To be noted: recombinant PfPK6, Kinase-Glo ATP depletion luminescence.
Test [7] addresses Protein kinase 7 (PK7), Plasmodium falciparum 3D7 (PF3D7_0213400) (UniProt Q7YTF7). As to the kind of experiment: inhibition of Plasmodium PK7 catalytic activity – biochemical, TCAMS antimalarial set, Kinase-Glo luminescence (AID 1159587). To be noted: recombinant PfPK7, Kinase-Glo ATP depletion luminescence. Background: Kinase-Glo reads ATP consumption through a luciferase reaction.

The target in test [8] is Calcium-dependent protein kinase 4 (Plasmodium falciparum (isolate 3D7)) (UniProt Q8IBS5). As to the kind of experiment: PfCDPK4 kinase inhibitors, biochemical, TCAMS library (AID 1159588; cut-off not given, nearly all actives have IC50 up to about 0.91 µM). Conditions: recombinant PfCDPK4, Kinase-Glo ATP depletion luminescence.
Sequence of Calcium-dependent protein kinase 4 (Plasmodium falciparum (isolate 3D7)) (Q8IBS5 whole entry, looked up): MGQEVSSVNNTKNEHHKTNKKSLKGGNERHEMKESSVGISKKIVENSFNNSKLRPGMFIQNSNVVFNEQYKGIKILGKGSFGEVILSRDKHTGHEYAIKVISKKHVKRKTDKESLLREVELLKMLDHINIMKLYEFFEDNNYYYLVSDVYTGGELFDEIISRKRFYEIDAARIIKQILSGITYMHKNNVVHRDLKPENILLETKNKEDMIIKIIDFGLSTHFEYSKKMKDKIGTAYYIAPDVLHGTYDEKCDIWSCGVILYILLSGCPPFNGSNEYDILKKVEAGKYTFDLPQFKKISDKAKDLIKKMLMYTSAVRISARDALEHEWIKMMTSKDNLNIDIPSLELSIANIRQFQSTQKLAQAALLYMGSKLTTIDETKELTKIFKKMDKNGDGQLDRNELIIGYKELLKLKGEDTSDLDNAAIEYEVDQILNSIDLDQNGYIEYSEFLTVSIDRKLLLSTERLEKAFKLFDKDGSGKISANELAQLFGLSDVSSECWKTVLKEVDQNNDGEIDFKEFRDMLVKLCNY

Unmarked numbers belong to inactive results. For part of these data: Measured potencies and affinities stand elsewhere. Active and inactive are the calls of the source. Unless noted, no rule for the calls is given here.

As a reminder, the inhibition is the relative decrease from the control value, in per cent.

Sequence of Protein kinase 7 (PK7), Plasmodium falciparum 3D7 (PF3D7_0213400) (Q7YTF7 1-343): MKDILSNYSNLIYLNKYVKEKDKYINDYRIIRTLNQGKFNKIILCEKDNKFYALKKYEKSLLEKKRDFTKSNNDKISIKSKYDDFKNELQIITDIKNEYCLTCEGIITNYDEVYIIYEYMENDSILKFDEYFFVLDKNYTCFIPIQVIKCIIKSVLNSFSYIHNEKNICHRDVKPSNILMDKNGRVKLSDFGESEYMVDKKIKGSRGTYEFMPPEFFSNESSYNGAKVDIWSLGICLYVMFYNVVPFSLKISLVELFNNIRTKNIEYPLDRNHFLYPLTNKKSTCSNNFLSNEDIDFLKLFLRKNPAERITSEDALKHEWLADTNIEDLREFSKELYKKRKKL
Sequence of Plasmodium falciparum protein kinase 6 (PK6, PF3D7_1337100) (Q8IDW1 1-305): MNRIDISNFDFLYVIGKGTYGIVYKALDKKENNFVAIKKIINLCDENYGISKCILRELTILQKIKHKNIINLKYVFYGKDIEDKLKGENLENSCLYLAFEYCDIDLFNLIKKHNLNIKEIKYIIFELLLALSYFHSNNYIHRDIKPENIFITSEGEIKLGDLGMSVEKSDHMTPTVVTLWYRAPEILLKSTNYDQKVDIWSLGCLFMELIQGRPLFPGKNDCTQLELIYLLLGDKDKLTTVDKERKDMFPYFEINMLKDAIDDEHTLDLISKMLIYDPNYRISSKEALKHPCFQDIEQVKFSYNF

On to `COc1ccc(-c2nc(NC(=O)CS(=O)(=O)c3ccc(F)cc3)sc2C)cc1`, for which the growth inhibition in test [1] is 99% (active); in test [4], 100% (active). Also, the inhibition in test [2] is 20%; in test [3], -3%. The outcome in test [5], in test [6], in test [7] and in test [8] was inactive.

As to `COc1ccc(CNC2CCN(C)CC2)cc1-c1ccc(S(=O)(=O)NC2CCC2)c(C)c1`, the growth inhibition in test [1] is 96% (active); in test [4], 101% (active). The inhibition in test [2] was 24%; in test [3], 0%. For the same compound, the result in test [5], in test [6], in test [7] and in test [8] was inactive.

For `COc1ccc2nccc([C@@H](O)CN3CCC(NCC4COc5ccccc5O4)CC3)c2c1` (some centres undefined), the values for the growth inhibition in test [1] and in test [4] were 94% (active) and 98% (active), respectively. The inhibition was 17% in test [2] and 4% in test [3]. For the same compound, the result in test [5], in test [6], in test [7] and in test [8] was inactive.

As to `Cc1cc(CNCCCCCCCNCc2ccc(Cl)cc2)ccc1O`, the growth inhibition was 0% in test [1] and 97% (active) in test [4]. The figures for the inhibition in test [2] and in test [3] were 13% and -4%, respectively. Moreover, the outcome in test [5], in test [6], in test [7] and in test [8] was inactive.

Take `CC1(C)N=C(N)N=C(N)N1c1cc(Cl)c(Cl)cc1Cl`: the results for the growth inhibition in test [1] and in test [4] were -3% and 95% (active), respectively. Further, the figures for the inhibition in test [2] and in test [3] were 11% and 1%, respectively. The outcome in test [5], in test [6], in test [7] and in test [8] was inactive.

Consider `CCNc1cc(C(=O)N[C@@H](Cc2ccccc2)[C@H](O)CN[C@@H]2CCc3ccccc32)cc(N2CCCCS2(=O)=O)c1`, for which the growth inhibition in test [1] is 97% (active); in test [4] it was 98% (active). Also, the inhibition is -7% in test [2] and 4% in test [3]. For the same compound, the outcome in test [5], in test [6], in test [7] and in test [8] was inactive.

`CCC(C)NC(=O)CN1CN(c2ccccc2)C2(CCN(C(=O)c3ccc4ccccc4c3)CC2)C1=O` (centres undefined): the growth inhibition in test [1] is 78% (active); in test [4], 95% (active). The inhibition in test [2] is -6%; in test [3], -2%. For the same compound, the result in test [5], in test [6], in test [7] and in test [8] was inactive.

With `O=C(c1cccc(-c2noc(C(F)(F)F)n2)c1)N1CCN(C(=O)c2ccc3cc[nH]c3c2)CC1`, the growth inhibition is 85% (active) in test [1] and 94% (active) in test [4]. Besides, the inhibition is 15% in test [2] and -3% in test [3]. Also, the result in test [5], in test [6], in test [7] and in test [8] was inactive.

Regarding `COc1ccc(CC(=O)NC(CCN2CCC3(CC2)CN(S(C)(=O)=O)c2ccccc23)c2ccc(Cl)c(Cl)c2)cc1OC` (centres undefined), the growth inhibition in test [1] is 77% (active); in test [4], 92% (active). Further, the inhibition in test [2] is 10%; in test [3] it was 7%. For the same compound, the outcome in test [5], in test [6], in test [7] and in test [8] was inactive.

Turning to `CCN(CC)CCN(Cc1ccc(-c2ccc(C(F)(F)F)cc2)nc1)C(=O)Cn1c(SCc2ccc(F)cc2)nc(=O)c2sccc21`, the growth inhibition in test [1] is 66% (active); in test [4] it was 96% (active). For the same compound, the inhibition in test [2] is 43%; in test [3] it was -2%. The outcome in test [5], in test [6], in test [7] and in test [8] was inactive.

With `N#CNC(=NCCCSc1csc(N=C(N)N)n1)NCCCCCCCCN=C(NC#N)NCCSCc1csc(N=C(N)N)n1`, the figures for the growth inhibition in test [1] and in test [4] were 24% and 91% (active), respectively. The values for the inhibition in test [2] and in test [3] were -1% and -4%, respectively. The outcome in test [5], in test [6], in test [7] and in test [8] was inactive.

On to `CO/N=C(\C)c1ccc2c(c1)CCN(CCC1CCC(NC(=O)/C=C/c3ccc(F)cc3)CC1)CC2` (centres undefined), for which the growth inhibition in test [1] is 15%; in test [4], 95% (active). The inhibition in test [2] was 45%; in test [3], 1%. The outcome in test [5], in test [6], in test [7] and in test [8] was inactive.

Consider `CC(C)c1ccc(NC(=O)c2cccc(CN3CCCN(CC4CCCCC4)CC3)c2)cc1`, for which the growth inhibition was 59% (active) in test [1] and 85% (active) in test [4]. Besides, the figures for the inhibition in test [2] and in test [3] were 62% (active) and 2%, respectively. Further, the result in test [5], in test [6], in test [7] and in test [8] was inactive.

Regarding `Cc1cc(O)c(CN2CCN(Cc3cccs3)CC2)cc1C(C)C`, the growth inhibition in test [1] is 97% (active); in test [4] it was 98% (active). Besides, the inhibition is 7% in test [2] and -2% in test [3]. Further, the outcome in test [5], in test [6], in test [7] and in test [8] was inactive.

Take `Cc1cccc2[nH]c(-c3cccc(-c4cccc(CNCCc5cccn5C)c4)c3)nc12`: the figures for the growth inhibition in test [1] and in test [4] were 49% and 91% (active), respectively. The inhibition was 4% in test [2] and 2% in test [3]. Further, the outcome in test [5], in test [6], in test [7] and in test [8] was inactive.

Turning to `COc1ccccc1C1CCN(C2CCC(NC(=O)/C=C/c3ccc(C(F)(F)F)cc3)CC2)CC1` (centres undefined), the growth inhibition in test [1] was 7%; in test [4], 88% (active). For the same compound, the inhibition in test [2] was 57% (active); in test [3], 4%. For the same compound, the result in test [5], in test [6], in test [7] and in test [8] was inactive.

On to `O=C(Cn1c(CCc2cccc(F)c2F)nc(=O)c2ccccc21)N(Cc1ccc(-c2ccc(C(F)(F)F)cc2)cc1)C1CCN(C2CCSCC2)CC1`, for which the growth inhibition is 93% (active) in test [1] and 99% (active) in test [4]. The inhibition in test [2] is 97% (active); in test [3], 0%. The outcome in test [5], in test [6], in test [7] and in test [8] was inactive.

`OCC1CCCCN1Cc1cccc(-c2cccc(-c3nc4ccccc4[nH]3)c2)c1` (centres undefined): the growth inhibition in test [1] was 4%; in test [4], 95% (active). The figures for the inhibition in test [2] and in test [3] were 24% and 0%, respectively. For the same compound, the outcome in test [5], in test [6], in test [7] and in test [8] was inactive.

Values taken from PubChem BioAssay.
